Records with an inconclusive call do not appear. Calls of active or inactive are those of the source. The call rests on the fitted dose curve; in most records, active means well fitted inhibition curve with a large enough effect; inconclusive means small, poorly fitted or top-dose-only effect; inactive means flat fitted curve, though single readings scatter.
Test: P-glycoprotein substrates identified in KB-8-5-11 adenocarcinoma cell line, qHTS therapeutic library screen (AID 1346987); further: nearly all actives have a fitted effect of over 65% in size
Conditions: KB-8-5-11 (P-gp overexpressing) viability, CellTiter-Glo, 72 h; series mostly up to 44.5 µM; activity change, negative = cytotoxicity: at the top concentration
Excerpt: The ATP-binding cassette transporters P-glycoprotein (P-gp) is known to limit brain penetration of many chemotherapy drugs. […] As such, we developed a high-throughput screen (HTS) to identify substrates of P-gp from a series of chemical libraries including the National Center for Advancing Translational Sciences Pharmaceutical Collection NPC, 2,816 compounds), testing a total of 10,804 compounds, most of which have known mechanisms of action. We used the CellTiter-Glo viability assay to test library compounds against the parental KB-3-1 human cervical adenocarcinoma cell line and the colchicine-selected sub-line KB-8-5-11 that over-expresses P-gp. KB-8-5-11 cells were also tested in the presence of a P-gp inhibitor (tariquidar) to assess reversability of transporter-mediated resistance. Of the tested compounds, a total of 90 P-gp substrates were identified including 55 newly identified P-gp substrates. Substrates were confirmed using an orthogonal killing assay against HEK-293 cells transfected with P-gp. As exemplars, we confirmed that […] (cyclin-dependent kinase inhibitor); AT9283, (Janus kinase 2/3 inhibitor); ispinesib (kinesin spindle protein inhibitor); gedatolisib (PKI-587, phosphoinositide 3-kinase/mammalian target of rampamycin inhibitor); GSK-690693 (AKT inhibitor); and KW-2478 (heat shock protein 90 inhibitor) were substrates , and direct ATPase stimulation was assessed. ABCG2 was also found to confer high levels of resistance to AT9283, GSK-690693 and gedatolisib, while ispinesib, AT7519 and KW-2478 were weaker substrates.
The HeLa derivative cell line, KB-3-1, and its colchicine-selected, P-gp-overexpressing subline, KB-8-5-11 were maintained in DMEM with 10% FCS and Pen/Strep with glutamine at 37 degree C in 5% CO2. For KB-8-5-11 cells, colchicine was added to the medium at a concentration of 100 ng/mL. HEK-293 cells transfected with empty vector (pcDNA) or vector containing human ABCB1 (MDR-19) or ABCG2 (R-5) have been described previously (Robey, Lin, Qiu, Chan & Bates, 2011) and were maintained in EMEM supplemented with 10% FCS, Pen/Strep and glutamine with 2 mg/ml G418 to select for the expression of the transporter. Cultures were confirmed to be free of mycoplasma infection using the MycoAlert Mycoplasma Detection Kit (Lonza, Walkersville, MD). For the screen, assay medium was identical to culture medium except for KB-8-5-11 where colchicine was excluded from the medium.
All cell lines were plated into 1536-well plates at 500 cells/well in 5 uL media. Compounds were then pinned in dose-response using a 1536-head pin tool (Kalypsis, San Diego, CA) and plates were incubated at 37 degree C in 5% CO2 for an additional 72 h. CellTiter-Glo reagent (Promega) was dispensed into the wells, incubated for 5 min and luminescence was read on a ViewLux instrument (Perkin-Elmer). Cytotoxic compounds were defined as those that yielded a curve class of -1.1, -1.2, -2.1, -2.2, -2.3, or -2.4, a maximum response of >50% and an AC50 of < 10 uM. Cherry-picked hits from screening analysis were tested with both the KB pair of cell lines, and the pcDNA (empty vector control) and MDR-19 (P-gp overexpressing) pair were tested, in the absence and presence of tariquidar.
On the % scale 0 is the no-effect control and ±100 the full control effect; potency means the concentration at half of the fitted maximal effect.

SMILES | activity change, negative = cytotoxicity | outcome | Potency
CC(C)NC[C@H](O)COc1ccc(CCOCC2CC2)cc1 | 6.59% (inactive) |  | 
CC(=O)C1CCC2(C)C3=C(CCC12C)C1(C)CCC(=O)C(C)(C)C1CC3 (stereo not given) |  | inactive | 
C/C=C/C=C/C(CC(=O)O)Nc1ccc(C=O)cc1 (stereo not given) |  | inactive | 
CNC(=O)[C@H]1O[C@@H](n2cnc3c(NCc4ccc(N)c(I)c4)ncnc32)[C@H](O)[C@@H]1O |  | inactive [at 9.29 µM] | 
C=C1CC[C@@H]2[C@](C)(CO[C@@H]3O[C@H](CO)[C@@H](O)[C@H](O)[C@H]3O)CCC[C@@]2(C)[C@@H]1CCC1=CCOC1=O |  | inactive [at 17.3 µM] | 
CC1=C(/C=C/C(C)=C/C=C/C(C)=C/C=C/C=C(C)/C=C/C=C(C)/C=C/C2=C(C)C(=O)CCC2(C)C)C(C)(C)CCC1=O | 8.26% (inactive) |  | 
CC1(C)C[C@H]2C3=CCC4[C@@]5(C)CC[C@H](O[C@H]6O[C@H](C(=O)O)[C@@H](O)[C@H](O)[C@H]6O[C@H]6O[C@H](CO)[C@@H](O)[C@H](O)[C@H]6O[C@@H]6O[C@H](CO)[C@@H](O)[C@H](O)[C@H]6O)[C@](C)(CO)C5CC[C@@]4(C)[C@]3(C)CC[C@@]2(C)[C@H](O[C@@H]2OC[C@H](O)[C@H](OC3O[C@H](CO)[C@@H](O)[C@H](O)[C@H]3O)[C@H]2O)[C@@H]1O (stereo not given in full) |  | inactive [at 9.29 µM] | 
CC[C@@]1(O)C(=O)OCc2c1cc1n(c2=O)Cc2cc3c([N+](=O)[O-])cccc3nc2-1 |  |  | 16.4 µM (active)
CCc1c(CC(N)=O)c2cc(OCCCP(=O)(O)O)ccc2n1Cc1ccccc1 |  | inactive | 
CC1=CC(=O)CC(C)(C)C1CCC(C)OC1OC(COC(=O)c2cc(O)c(O)c(O)c2)C(O)C(O)C1O (stereo not given) | 1.57% [at 17.3 µM] (inactive) |  | 
COC(=O)C1C(c2ccc(O)cc2)C(C(=O)OC)C1c1ccc(O)cc1 (stereo not given) | 8.52% (inactive) |  | 
COC(=O)[C@@]1(O)C=CC[C@@H]2[C@@]3(C)C[C@@H](c4ccoc4)OC(=O)[C@H]3CC[C@]21C |  | inactive | 
CC1(C)CC2C3=CCC4C5(C)CCC(OC6OC(CO)C(O)C(OC7OC(CO)C(O)C(OC8OC(CO)C(O)C(OC9OC(COC%10OC(CO)C(O)C(O)C%10O)C(O)C(O)C9O)C8O)C7O)C6O)C(C)(C)C5CCC4(C)C3(C)CCC2(C(=O)O)CC1O (stereo not given) | -1.4% [at 9.29 µM] (inactive) |  | 
CC1C/C=C/C=C\CCCCC(O)C/C=C/C(=O)O1 (stereo not given) |  | inactive | 
CC1CCC2(NC1)OC1C(=O)C3C4CCC5CC(O[C@@H]6O[C@H](CO)[C@@H](O)[C@H](O)[C@H]6O[C@@H]6O[C@@H](C)[C@H](O)[C@@H](O)[C@H]6O)CCC5(C)C4CCC3(C)C1C2C (stereo not given in full) | 8.48% [at 17.3 µM] (inactive) |  | 
COc1ccccc1-n1c(SCC(=O)Nc2nc3ccc(C)cc3s2)nc2c(c1=O)SCC2 | -3.59% [at 17.3 µM] (inactive) |  | 
C=C1CC2C3(C)C(OC(C)=O)CC(=O)OC(C)(C)C3C(O)C(OC(C)=O)C2(C)C2C(=O)OC(C)C(=O)C12C (stereo not given) | 4.84% [at 17.3 µM] (inactive) |  | 
CC1=C(CC(=O)O)c2cc(F)ccc2C1=Cc1ccc(S(C)(=O)=O)cc1 |  | inactive | 
COc1cc2c(cc1O)C1(OC)Cc3ccc4c(c3C1N(C)CC2)OCO4 (stereo not given) | 4.82% (inactive) |  | 
O=C(/C=C/c1c(C(=O)O)[nH]c2cc(Cl)cc(Cl)c12)Nc1ccccc1 | 9.14% (inactive) |  | 

SMILES | activity change, negative = cytotoxicity | outcome | Potency
COC(=O)C12C(=O)C(C)=C(O)C1(C)C(C)=CC1C34CCC(OC3=O)C(C)(C)C4CCC12C (stereo not given) | 6.08% [at 17.3 µM] (inactive) |  | 
O=C(O)c1n[nH]c2c1C[C@H]1C[C@@H]21 |  | inactive | 
C[C@@H]1CC[C@]2(C)C(C[C@@H](O)[C@H](O)[C@]23CO3)[C@@]1(C)CCc1ccoc1 (stereo not given in full) | -1.18% (inactive) |  | 
CN1CC[C@@H](NC(=O)Nc2ccc(C#N)cc2)C[C@@H]1c1nc2ccccc2[nH]1 | 1.99% (inactive) |  | 
O=C(/C=C/c1ccc(O)cc1)OC[C@H]1O[C@@H](OC(=O)/C=C/c2ccccc2)[C@H](O)[C@@H](O)[C@@H]1O | 2.77% [at 17.3 µM] (inactive) |  | 
COC(=O)[C@H]1[C@H]2C[C@@H]3c4[nH]c5ccccc5c4CCN3C[C@H]2C[C@@H](OC(=O)c2cc(OC)c(OC)c(OC)c2)[C@@H]1OC |  |  | 4.11 µM (active)
CC(=O)O[C@@]1(C)C[C@@H](O)[C@]2(O)C=CO[C@@H](O[C@@H]3O[C@H](CO)[C@@H](O)[C@H](O)[C@H]3O)[C@@H]21 |  | inactive [at 17.3 µM] | 
CC(/C=C/C1(O)C2(C)COC1(C)CC(=O)C2)O[C@@H]1O[C@H](CO)[C@@H](O)[C@H](O)[C@H]1O (stereo not given in full) |  | inactive [at 17.3 µM] | 
C/C=C(\C)C(=O)O[C@@H](C)[C@H]1CC[C@]2(O)C3CCC4C[C@@H](OC5CC(OC)C(OC6CC(OC)C(OC7CC(OC)C(OC8OC(C)C(OC9OC(CO)C(O)C(O)C9O)C(OC)C8O)C(C)O7)C(C)O6)C(C)O5)CC[C@]4(C)C3[C@H](O)[C@@H](O)[C@]12C (stereo not given in full) | 2.39% [at 9.29 µM] (inactive) |  | 
CC1(C)CC[C@]2(C(=O)O)CC[C@]3(C)C(=CCC4[C@@]5(C)CCC(O[C@@H]6OC[C@H](O)[C@H](O)[C@H]6O[C@@H]6O[C@H](CO)[C@@H](O)[C@H](O)[C@H]6O)[C@@](C)(CO)C5CC[C@]43C)[C@@H]2C1 (stereo not given in full) |  | inactive [at 17.3 µM] | 
CC(=O)O[C@]1(C(C)=O)CC[C@H]2[C@@H]3CCC4=CC(=O)CC[C@]4(C)[C@@]3(F)[C@@H](O)C[C@@]21C | -26.6% (inactive) |  | 
Cn1c(=O)c2nc(/C=C/c3cccc(Cl)c3)n(C)c2n(C)c1=O |  | inactive [at 93.4 µM] | 
COC1=CC(=O)O[C@@H](CCc2ccccc2)[C@@H]1O | 4.29% (inactive) |  | 
C/C=C(/C)C(=O)O[C@H]1C=C(C)C[C@H](OC(=O)c2ccc(O)cc2)C2[C@](O)(C(C)C)CC[C@@]21C (stereo not given in full) | -11.2% [at 17.3 µM] (inactive) |  | 
CC(=O)c1c(O)cc2c(c1C)C(=O)CC(O)C2 (stereo not given) |  | inactive | 
CC(=O)N[C@H]1[C@H](O[C@H]2CC[C@@]3(C)C(CC[C@]4(C)C3CC=C3C5CC(C)(C)CC[C@]5(C(=O)O)[C@H](O[C@@H]5O[C@H](CO)[C@@H](O)[C@H](O)[C@H]5O)C[C@]34C)C2(C)C)O[C@H](CO[C@@H]2OC[C@H](O)[C@H](O)[C@H]2O[C@@H]2OC[C@@H](O)[C@H](O)[C@H]2O)[C@@H](O)[C@@H]1O (stereo not given in full) |  | inactive [at 9.29 µM] | 
COC(=O)CC[C@@H](C)[C@H]1CC[C@H]2[C@@H]3CC(=O)[C@H]4C[C@H](OC(C)=O)CC[C@]4(C)[C@H]3CC[C@]12C |  | inactive | 
CC(C)C(=O)c1cn(CC(=O)COc2ccc(Oc3ccccc3)cc2)c2ccc(C(=O)O)cc12 |  | inactive | 
C[C@@H]1O[C@@H](OC[C@H]2O[C@@H](OCC3CCC4CC3C4(C)C)[C@H](O)[C@@H](O)[C@@H]2O)[C@H](O)[C@H](O)[C@H]1O (stereo not given in full) |  | inactive [at 17.3 µM] | 
C=CCSSSCC=C | -19.4% (inactive) |  | 

From PubChem BioAssay (NCATS)
